Test results reported in PubChem BioAssay (NCI).
Values joined by “and” are separate entries in the source; they are usually repeats but may differ in a detail not shown here. Equal values may be shown once. This is part of a sample that, as a whole, favours compounds with a hit. Of some 79,000 tested, about 15% had one in any assay. Where a structure was tested more than once in an assay, its records may differ in their call. Active and inactive are the calls of the source. No stated cut-off is given here; in the data, active means growth inhibition above about 70%; inactive means the rest.

What was measured:
[1] = NCI Yeast Anticancer Drug Screen. Data for the rad52 strain (AID 147);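 further: 0% = growth of vehicle-treated control cultures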; conditions: S. cerevisiae rad52 mutant growth inhibition, stronger effect = higher value
In short: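 Read-out: growth inhibition versus vehicle-treated controls. Cells were a DNA repair-deficient yeast strain treated with compounds.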

[2] = NCI Yeast Anticancer Drug Screen. Data for the wt1 strain (AID 149);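 further: 0% = growth of vehicle-treated wt1 cultures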; conditions: S. cerevisiae wt1 strain (SPY 50644) growth inhibition, stronger effect = higher value
In short: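 Growth inhibition read against vehicle controls after compound exposure of the wt1 yeast strain.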

[3] = NCI Yeast Anticancer Drug Screen. Data for the rad50EPP+ strain (AID 151);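 further: 0% = growth of vehicle-treated control cultures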; conditions: S. cerevisiae rad50 mutant strain, stronger effect = higher value
In short: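 Growth inhibition read against vehicle controls in rad50EPP+ yeast, a strain altered in DNA damage repair, after compound exposure.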

[4] = NCI Yeast Anticancer Drug Screen. Data for the mgt1 strain (AID 153); conditions: S. cerevisiae mgt1 mutant growth inhibition, stronger effect = higher value
In short: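 mgt1 yeast grown with test compound; read-out is growth inhibition versus vehicle-treated cultures.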

[5] = NCI Yeast Anticancer Drug Screen. Data for the rad50 strain (AID 155);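 further: 0% = growth of vehicle-only cultures of the same strain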; conditions: S. cerevisiae rad50 strain growth inhibition, stronger effect = higher value
In short: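 Readout: growth inhibition relative to vehicle-treated cultures. Compound exposure was carried out in a genetically defined yeast strain deficient in DNA damage repair.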

[6] = NCI Yeast Anticancer Drug Screen. Data for the mec2-1 strain (AID 157); conditions: S. cerevisiae mec2-1 strain, stronger effect = higher value
In short: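 Yeast mec2-1 mutant treated with compound. Readout: growth inhibition vs vehicle controls.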

[7] = NCI Yeast Anticancer Drug Screen. Data for the rad14 strain (AID 159);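 further: 0% = growth of vehicle-treated control cultures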; conditions: S. cerevisiae rad14 strain growth inhibition, stronger effect = higher value
In short: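 Growth inhibition vs vehicle controls; genetically altered yeast strain (DNA damage repair defect) treated with test compounds.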

[8] = NCI Yeast Anticancer Drug Screen. Data for the CLN2oe strain (AID 163);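 further: 0% = growth of vehicle-only control cultures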; conditions: S. cerevisiae CLN2oe strain, stronger effect = higher value
In short: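 Read-out: yeast growth inhibition, expressed relative to vehicle-only controls. The strain bears an engineered cell-cycle alteration.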

[9] = NCI Yeast Anticancer Drug Screen. Data for the cln2 rad14 strain (AID 165);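 further: 0% = growth equal to vehicle treated cultures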; conditions: S. cerevisiae cln2 rad14 strain, stronger effect = higher value
In short: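 cln2 rad14 yeast strain; compound exposure; growth inhibition read vs vehicle controls.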

[10] = NCI Yeast Anticancer Drug Screen. Data for the bub3 strain (AID 167); conditions: S. cerevisiae bub3 mutant strain, stronger effect = higher value
In short: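 Readout: yeast growth inhibition, expressed relative to vehicle-only wells. The test organism is a mutant strain from a panel with lesions in DNA repair or checkpoint genes.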

[11] = NCI Yeast Anticancer Drug Screen. Data for the wt2 strain (AID 169);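 further: 0% = growth of vehicle-treated yeast cultures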; conditions: S. cerevisiae wt2 strain growth inhibition, stronger effect = higher value
In short: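 Read-out: growth inhibition versus vehicle-treated control cultures after compound exposure of the yeast strain.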

[12] = NCI Yeast Anticancer Drug Screen. Data for the mlh1 strain (AID 171);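 further: 0% = growth of vehicle-treated control cultures of the same strain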; conditions: S. cerevisiae mlh1 strain growth inhibition, stronger effect = higher value
In short: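 Read-out: growth inhibition versus vehicle controls. Strain: engineered yeast with a defined DNA repair or cell cycle defect, compound-treated.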

[13] = NCI Yeast Anticancer Drug Screen. Data for the sgs1 strain (AID 173);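 further: 0% = growth of vehicle-only control cultures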; conditions: S. cerevisiae sgs1 mutant, stronger effect = higher value
In short: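 Read-out: yeast growth inhibition relative to vehicle controls, following compound exposure of a strain with a defined DNA repair/cell cycle alteration.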

[14] = NCI Yeast Anticancer Drug Screen. Data for the mlh1 rad18 strain (AID 175); conditions: S. cerevisiae mlh1 rad18 strain growth inhibition, stronger effect = higher value
In short: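 Yeast w/ defined DNA-repair lesions; compound exposure; growth vs vehicle controls → % inhibition.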

[15] = NCI Yeast Anticancer Drug Screen. Data for the rad18 strain (AID 177); conditions: S. cerevisiae rad18 mutant growth inhibition, stronger effect = higher value
In short: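 Readout: growth inhibition vs vehicle controls. Cells: genetically altered yeast strain, DNA repair defect.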

[16] = NCI Yeast Anticancer Drug Screen. Data for the sgs1 mgt1 strain (AID 161);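 further: 0% = growth of cultures given vehicle only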; conditions: S. cerevisiae sgs1 mgt1 strain, stronger effect = higher value
In short: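 Read-out: growth inhibition vs vehicle controls. Cells: mutant yeast strain deficient in DNA damage repair.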

[17] = at 5.0 µM (retest, dose inferred, filed as 0.5)
[18] = at 50.0 µM (retest, dose inferred, filed as 5.0)

Measured: growth inhibition

O=C(/C=C(\c1ccccc1)N1CC1)c1ccccc1
active: [1]; at 100.0 µM 97% | [2]; at 100.0 µM 84% | [3]; at 33.0 µM 72% | [3]; at 100.0 µM 86% | [4]; at 100.0 µM 93% | [5]; [18] 86% | [5]; at 100.0 µM 98% | [6]; at 100.0 µM 97% | [7]; at 100.0 µM 99% | [8]; at 100.0 µM 84% | [10]; at 100.0 µM 93% | [11]; at 100.0 µM 93% | [12]; at 100.0 µM 98% | [13]; at 100.0 µM 97% | [14]; [18] 73% | [15]; at 100.0 µM 96%
inactive: [1]; at 1.2 µM -5% | [1]; at 3.7 µM -10% | [1]; at 11.0 µM -2% | [1]; at 33.0 µM 8% | [2]; at 1.2 µM -5% | [2]; at 3.7 µM -4% | [2]; at 11.0 µM -5% | [2]; at 33.0 µM 0% | [3]; at 1.2 µM 2% | [3]; at 3.7 µM 17% | [3]; at 11.0 µM 50% | [4]; at 1.2 µM -2% | [4]; at 3.7 µM -4% | [4]; at 11.0 µM -4% | [4]; at 33.0 µM 19% | [5]; at 1.2 µM -13% | [5]; at 3.7 µM -7% | [5]; [17] -140% | [5]; at 11.0 µM 8% | [5]; at 33.0 µM 33% | [5]; at 50.0 µM 62.5% | [6]; at 1.2 µM 2% | [6]; at 3.7 µM 1% | [6]; [17] -46% | [6]; at 11.0 µM 12% | [6]; at 33.0 µM -1% | [6]; [18] 28% | [6]; at 50.0 µM 59.8% | [7]; at 1.2 µM -4% | [7]; at 3.7 µM -1% | [7]; at 11.0 µM 3% | [7]; at 33.0 µM 40% | [8]; at 1.2 µM 4% | [8]; at 3.7 µM 1% | [8]; at 11.0 µM 0% | [8]; at 33.0 µM 0% | [9]; [17] -63% | [9]; [18] 12% | [9]; at 50.0 µM 0.55% | [10]; at 1.2 µM -7% | [10]; at 3.7 µM 0% | [10]; [17] -62% | [10]; at 11.0 µM 8% | [10]; at 33.0 µM 21% | [10]; [18] 54% | [10]; at 50.0 µM 63.9% | [11]; at 1.2 µM 0% | [11]; at 3.7 µM 0% | [11]; at 11.0 µM 1% | [11]; at 33.0 µM 3% | [12]; at 1.2 µM 7% | [12]; at 3.7 µM -3% | [12]; at 11.0 µM -5% | [12]; at 33.0 µM 6% | [13]; at 1.2 µM 1% | [13]; at 3.7 µM 2% | [13]; at 11.0 µM 3% | [13]; at 33.0 µM 31% | [14]; [17] -139% | [14]; at 50.0 µM 67.5% | [15]; at 1.2 µM -1% | [15]; at 3.7 µM 4% | [15]; at 11.0 µM 13% | [15]; at 33.0 µM 16%

CCCCCCCCCCCCCCCCP(=O)(O)OP(=O)(O)OCC1OC(n2ccc(N)nc2=O)C(O)C1O (stereo not drawn)
88.3% (active) and 3.75% (inactive): [16]; at 50.0 µM
73.3% (active) and 8.3% (inactive): [5]; at 50.0 µM
76% (active) and -16.8% (inactive): [10]; at 50.0 µM
74% (active) and -35.4% (inactive): [14]; at 50.0 µM
80.7% (active) and -3.1% (inactive): [6]; at 50.0 µM
inactive: [1]; at 1.2 µM 3% | [1]; at 3.7 µM 3% | [1]; at 11.0 µM 4% | [1]; at 33.0 µM 3% | [1]; at 100.0 µM 5% | [2]; at 1.2 µM 3% | [2]; at 3.7 µM 4% | [2]; at 11.0 µM 6% | [2]; at 33.0 µM 3% | [2]; at 100.0 µM 3% | [3]; at 1.2 µM 0% | [3]; at 3.7 µM -5% | [3]; at 11.0 µM -6% | [3]; at 33.0 µM -2% | [3]; at 100.0 µM 18% | [5]; at 1.2 µM 2% | [5]; at 3.7 µM 1% | [5]; [17] -13% | [5]; at 11.0 µM 2% | [5]; at 33.0 µM 0% | [5]; [18] 10% | [5]; at 100.0 µM 3% | [6]; at 1.2 µM -3% | [6]; at 3.7 µM -3% | [6]; [17] -9% | [6]; at 11.0 µM -4% | [6]; at 33.0 µM -5% | [6]; [18] -13% | [6]; at 100.0 µM -3% | [16]; [17] -2% | [16]; [18] 46% | [8]; at 1.2 µM -3% | [8]; at 3.7 µM -7% | [8]; at 11.0 µM -6% | [8]; at 33.0 µM -17% | [8]; at 100.0 µM -17% | [9]; [17] 0% | [9]; [18] 6% | [9]; at 50.0 µM 59.9% and -13.4% | [10]; at 1.2 µM -1% | [10]; at 3.7 µM -2% | [10]; [17] 14% | [10]; at 11.0 µM -4% | [10]; at 33.0 µM -10% | [10]; [18] -19% | [10]; at 100.0 µM -19% | [11]; at 1.2 µM 1% | [11]; at 3.7 µM 0% | [11]; at 11.0 µM 1% | [11]; at 33.0 µM 1% | [11]; at 100.0 µM 1% | [12]; at 1.2 µM 0% | [12]; at 3.7 µM 0% | [12]; at 11.0 µM 1% | [12]; at 33.0 µM -4% | [12]; at 100.0 µM 1% | [13]; at 1.2 µM 0% | [13]; at 3.7 µM 0% | [13]; at 11.0 µM -3% | [13]; at 33.0 µM 1% | [13]; at 100.0 µM 21% | [14]; [17] -19% | [14]; [18] 26% | [15]; at 1.2 µM -1% | [15]; at 3.7 µM -2% | [15]; at 11.0 µM 3% | [15]; at 33.0 µM 0% | [15]; at 100.0 µM 11%

O=C1c2ccc3ccccc3c2CCC1N1CCCCC1 (stereo not drawn)
inactive: [1]; at 1.2 µM 4% | [1]; at 3.7 µM 16% | [1]; at 11.0 µM 41% | [2]; at 1.2 µM 3% | [2]; at 3.7 µM 11% | [2]; at 11.0 µM 9% | [2]; at 33.0 µM 27% | [3]; at 1.2 µM 32% | [3]; at 3.7 µM 53% | [5]; at 1.2 µM 2% | [5]; at 3.7 µM 8% | [5]; [17] 9% | [5]; at 11.0 µM 16% | [6]; at 1.2 µM 0% | [6]; at 3.7 µM 11% | [6]; [17] 10% | [6]; at 11.0 µM 17% | [6]; at 33.0 µM 62% | [16]; [17] 19% | [9]; [17] 7% | [10]; at 1.2 µM -7% | [10]; at 3.7 µM -6% | [10]; [17] 10% | [10]; at 11.0 µM 8% | [11]; at 1.2 µM 5% | [11]; at 3.7 µM 14% | [11]; at 11.0 µM 33% | [12]; at 1.2 µM -1% | [12]; at 3.7 µM 7% | [12]; at 11.0 µM 22% | [13]; at 1.2 µM 4% | [13]; at 3.7 µM 12% | [13]; at 11.0 µM 41%
active: [1]; at 33.0 µM 81% | [1]; at 100.0 µM 98% | [2]; at 100.0 µM 97% | [3]; at 11.0 µM 77% | [3]; at 33.0 µM 85% | [3]; at 100.0 µM 98% | [5]; at 33.0 µM 73% | [5]; [18] 97% | [5]; at 50.0 µM 98.9% | [5]; at 100.0 µM 98% | [6]; [18] 99% | [6]; at 50.0 µM 98.8% | [6]; at 100.0 µM 95% | [16]; [18] 98% | [16]; at 50.0 µM 99.2% | [9]; [18] 97% | [9]; at 50.0 µM 78.3% | [10]; at 33.0 µM 76% | [10]; [18] 99% | [10]; at 50.0 µM 99.3% | [10]; at 100.0 µM 97% | [11]; at 33.0 µM 79% | [11]; at 100.0 µM 97% | [12]; at 33.0 µM 81% | [12]; at 100.0 µM 98% | [13]; at 33.0 µM 92% | [13]; at 100.0 µM 98%
